Sampled rows, rich in hits. Any-hit rate of the full collection: about 1.5%.
VHR inh abs = inhibitors of human VHR1 phosphatase (DUSP3) | inhibition, % at 13.3 µM | recombinant VHR phosphatase, pNPP absorbance | P51452 | 290,000 tested, 0.52% active; in the data active = inhibition above about 50%
Target sequence (P51452 whole entry, looked up): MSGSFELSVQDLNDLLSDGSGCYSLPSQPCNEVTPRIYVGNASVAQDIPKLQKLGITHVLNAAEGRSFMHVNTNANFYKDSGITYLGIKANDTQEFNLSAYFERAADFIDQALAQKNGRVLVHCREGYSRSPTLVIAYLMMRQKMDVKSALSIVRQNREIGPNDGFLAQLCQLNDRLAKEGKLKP
SSB-PriA inh = K. pneumoniae PriA-SSBct interaction inhibition | inhibition, % at 33 µM | AlphaScreen SSBct-PriA binding, biotinylated peptide | 430,000 tested, 0.6% active; in the data active = inhibition mostly above about 37%, no sharp cut-off; inactive = mostly below about 20%
Sa RN4220 lethal = kills Staphylococcus aureus RN4220 | AID 1259311 | S. aureus RN4220 growth, OD600, 16 h | inhibition, % (test concentration not listed) | 330,000 tested, 0.33% active; in the data active = inhibition above about 85%
Sa ugtP lethal = compounds lethal to S. aureus RN4220 ugtP deletion mutant; OD600 growth, 16 h; growth inhibition, % (no concentration beside the values); 330,000 tested, 0.54% active; in the data active = growth inhibition above about 68%
CCHF vOTU inh-1 = blocks the CCHF virus ovarian tumor domain protease. CCHFV vOTU protease, Pep-AMC fluorescence. inhibition, % at 11.5 µM. 370,000 tested, 0.55% active
CCHF vOTU inh-2 = confirmation of CCHF virus vOTU protease inhibitors | Recombinant CCHFV vOTU, Pep-AMC fluorescence | inhibition, % at 11.5 µM | shares compounds with CCHF vOTU inh-1 | AID 686976 | 1,900 tested, 17% active
Of the large screens only hits and unclear results are named; the others gave an inactive call (follow-up assays come after a bar, where shown); ! = a repeat was not active. Cut-off read from the data, not from the text of the source, unless noted: active = inhibition above about 30%; inactive = the rest.

C=CCn1c(COc2ccc(C)cc2)nnc1SCC(=O)c1ccc(-c2ccccc2)cc1	CCHF vOTU inh-1 29.8 (no result: VHR inh abs, SSB-PriA inh, Sa RN4220 lethal, Sa ugtP lethal) | CCHF vOTU inh-2 inactive
Cc1ccccc1OCCNc1cc(N2CCCCC2)ccc1[N+](=O)[O-]	none
COc1cc(C(=O)NNC(=S)NC(=O)c2ccc(Cl)cc2)cc(OC)c1OC	CCHF vOTU inh-1 29.9 | CCHF vOTU inh-2 inactive
Cc1ccc(Cl)cc1NC1=C/C(=N\S(=O)(=O)c2cccs2)c2ccccc2C1=O	Sa RN4220 lethal 90!, CCHF vOTU inh-1 96 (no result: SSB-PriA inh) | CCHF vOTU inh-2 95
CCc1ccc(S(=O)(=O)/N=C2\C=C(Nc3cccc(C(=O)O)c3)C(=O)c3ccccc32)cc1	CCHF vOTU inh-1 136.9 (no result: SSB-PriA inh, Sa RN4220 lethal, Sa ugtP lethal) | CCHF vOTU inh-2 114.8
CC(=O)Nc1ccc(NC(=O)c2ccc(S(=O)(=O)N3CCCCCC3)cc2)cc1	CCHF vOTU inh-1 43 (no result: VHR inh abs, SSB-PriA inh, Sa RN4220 lethal, Sa ugtP lethal) | CCHF vOTU inh-2 inactive
COC(=O)c1ccccc1C(=O)N1CCCC(C(=O)c2ccc(OC)c(OC)c2)C1 (stereo not given)	none
CCCCNC(=O)C(NC(=O)Cc1cc(C(F)(F)F)cc(C(F)(F)F)c1)C(=O)c1ccccc1 (stereo not given)	CCHF vOTU inh-1 29.7 (no result: VHR inh abs, SSB-PriA inh, Sa RN4220 lethal, Sa ugtP lethal) | CCHF vOTU inh-2 inactive
COc1ccc(N(C(C)C(=O)N2CCCC2)S(C)(=O)=O)cc1 (stereo not given)	none
S=C(Nc1ccc2nc(-c3ccccn3)c(-c3ccccn3)nc2c1)N1CCOCC1	CCHF vOTU inh-1 36.3 | CCHF vOTU inh-2 inactive
Cc1nn(C2CCS(=O)(=O)C2)c2nc(-c3cccs3)cc(C(=O)NCc3ccccn3)c12 (stereo not given)	none (no result: VHR inh abs, Sa RN4220 lethal, Sa ugtP lethal, CCHF vOTU inh-1)
COc1ccc(C(=O)C2CCCN(C(=O)c3cccc(N4CCCC4=O)c3)C2)cc1OC (stereo not given)	CCHF vOTU inh-1 34.6 | CCHF vOTU inh-2 inactive
O=C1C2C3CCCC3=C3CCCC3C2C(=O)N1c1cccc(Cl)c1 (stereo not given)	none (no result: Sa RN4220 lethal, Sa ugtP lethal)
Cc1cccc(COC[C@H](CC(C)C)N2CCN(C(=O)c3ccc(C(C)(C)C)cc3)CCC2=O)c1	CCHF vOTU inh-1 30 (no result: VHR inh abs, SSB-PriA inh, Sa RN4220 lethal, Sa ugtP lethal) | CCHF vOTU inh-2 inactive
Cc1cccc(COCC(CC(C)C)N2CCN(C(=O)c3ccc(C(C)(C)C)cc3)CCC2=O)c1 (stereo not given)	none
Cc1ccc(S(=O)(=O)Nc2ccccn2)c(C)c1	none (no result: VHR inh abs, SSB-PriA inh, Sa RN4220 lethal, Sa ugtP lethal)
CCCCC[C@@H]1C=C(C(=O)O)[C@H](c2ccc(C)cc2)N1S(=O)(=O)c1ccc(C)cc1	none (no result: VHR inh abs)
O=[N+]([O-])c1ccc(O)c2ncccc12	SSB-PriA inh 133, Sa RN4220 lethal 99, Sa ugtP lethal 99, CCHF vOTU inh-1 47 | CCHF vOTU inh-2 inactive
CC(=O)N(C1=C(N2CCOCC2)C(=O)c2ccccc2C1=O)c1ccc(C(=O)O)cc1	CCHF vOTU inh-1 52 | CCHF vOTU inh-2 36
COc1ccccc1NC(=O)c1ccc(NS(=O)(=O)c2ccc(F)c(F)c2F)cc1	CCHF vOTU inh-1 29.9 | CCHF vOTU inh-2 inactive
CC(C)NC(=O)c1nsc(C(=O)N2CCN(C3CCCCC3)CC2)c1N	none (no result: VHR inh abs, Sa RN4220 lethal, Sa ugtP lethal, CCHF vOTU inh-1)
O=c1[nH]c(Nc2ccccc2)cc2ccccc12	CCHF vOTU inh-1 88.4 | CCHF vOTU inh-2 inactive
O=c1[nH]c2c(s1)C(c1ccco1)C1C3CCC(C3)C1S2 (stereo not given)	CCHF vOTU inh-1 32.5 | CCHF vOTU inh-2 inactive
Cc1ccc(NC(=O)CN2CCN(Cc3nc4ccccc4[nH]3)CC2)cc1Cl	none (no result: VHR inh abs, Sa RN4220 lethal, Sa ugtP lethal, CCHF vOTU inh-1)
Cc1cc(C(=O)NCCn2nc(-n3cncn3)ccc2=O)c(C)o1	none (no result: VHR inh abs, Sa RN4220 lethal, Sa ugtP lethal, CCHF vOTU inh-1)
Cc1noc(CNC(=O)C2CCN(C(=O)c3cn(C)nn3)CC2)n1	none (no result: VHR inh abs, Sa RN4220 lethal, Sa ugtP lethal, CCHF vOTU inh-1)
CCN(c1ccc(NC(=O)COC(=O)C2CCN(c3ccc(C(F)(F)F)cn3)CC2)cc1)C(C)C	CCHF vOTU inh-1 29.9 (no result: VHR inh abs) | CCHF vOTU inh-2 inactive
COc1cc2c(cc1OC)-c1c(OC)c(OC)cc3c1C(C2)N(C)CC3 (stereo not given)	CCHF vOTU inh-1 38.4 | CCHF vOTU inh-2 50.7
O=C1c2ccccc2C(=O)c2c1cccc2N1CCCC1	CCHF vOTU inh-1 74.9 | CCHF vOTU inh-2 inactive
COc1ccccc1Nc1cc2cc(Br)ccc2c(=O)[nH]1	CCHF vOTU inh-1 108.8 (no result: VHR inh abs) | CCHF vOTU inh-2 92.8
COCCn1c(SCC(=O)Nc2ccccc2C(F)(F)F)nc2ccccc2c1=O	none
COC(=O)[C@H](C)NC(=O)c1cc2c(cn1)[nH]c1ccccc12	none (no result: Sa RN4220 lethal, Sa ugtP lethal)
O=C(O)c1ccc(NC2=C(N3CCOCC3)C(=O)c3ccccc3C2=O)cc1	CCHF vOTU inh-1 57 | CCHF vOTU inh-2 inactive
COc1ccc(NS(=O)(=O)c2ccccc2F)cc1N1CCCC1=O	none (no result: VHR inh abs, Sa RN4220 lethal, Sa ugtP lethal, CCHF vOTU inh-1)
O=C(NCCCO)c1cc2c(cn1)[nH]c1ccccc12	none
O=S(=O)(N=C1C=CC(=NS(=O)(=O)c2ccccc2)c2ccccc21)c1ccccc1	CCHF vOTU inh-1 72 (no result: VHR inh abs, SSB-PriA inh, Sa RN4220 lethal, Sa ugtP lethal) | CCHF vOTU inh-2 68
Cc1cc(C)c(S(=O)(=O)/N=C2\C=C(Nc3ccc(C(=O)O)cc3)C(=O)c3ccccc32)c(C)c1	CCHF vOTU inh-1 124.7 (no result: SSB-PriA inh, Sa RN4220 lethal, Sa ugtP lethal) | CCHF vOTU inh-2 111.1
Cc1nc2ccc(NS(=O)(=O)c3cccc(Cl)c3Cl)cc2c(=O)n1-c1ccc(F)cc1	none (no result: VHR inh abs, Sa RN4220 lethal, Sa ugtP lethal, CCHF vOTU inh-1)
